Rows were chosen to be rich in hits. Some 6.7% of all compounds tested hit in one or more screens of this group.
Pf_Dd2_inh: P. falciparum Dd2 growth inhibitors, primary screen, SYBR Green fluorescence, single dose replicates | 2.3% of 94,000 active | activity change, % at 10 µM | 72 h; active compounds read low; in the data active = activity change below about -80%; inconclusive = no clear call, values can overlap the other calls
T_cruzi_growth-1: T. cruzi intracellular proliferation inhibitors, primary screen, cell-based, beta-gal Tulahuen parasites, NIH3T3 host, luminescence | T. cruzi beta-gal in NIH3T3, GalScreen luminescence, 90 h | inhibition, % at 8.34 µM | 5.9% of 77,000 active | AID 624255, 2012;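 active = mean inhibition above about 93%, with at least 55% of replicates each passing it, limit read from the data, passing the limit was not always enough; inconclusive = only one of those two conditions holds; inactive = neither condition holds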
C_diff_HTS: C. difficile growth inhibitors, primary screen, HTS; growth activity, negative = inhibition, % at 16 µg/mL (by protocol); 0.25% of 86,000 active; AID 1259249, 2017; Clostridium difficile clinical isolate growth, OD600, 24 h; active compounds read low;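 active = mean growth activity at or below -80% and every replicate also at or below -80%; inconclusive = mean at or below -80% but some replicate above -80%; inactive = mean growth activity above -80%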;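 also: 0% = DMSO wells and -100% = levofloxacin 16 µg/mL wells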
T_cruzi_growth-2: T. cruzi intracellular proliferation inhibitors, confirmation, cell-based, NIH3T3 host, beta-gal parasite, luminescence, cherry-pick; shares compounds with T_cruzi_growth-1; T. cruzi beta-gal in NIH3T3, GalScreen luminescence, 90 h; inhibition, % at 8.35 µM; 72% of 5,600 active; AID 651739, 2012;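 active = mean replicate inhibition above about 95% and at least 55% of replicates individually reaching it, limit read from the data; inconclusive = only one of the two criteria is met; inactive = neither criterion is met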
T_cruzi_growth-3: inhibitors of intracellular T. cruzi replication, confirmation, NIH3T3 host cells, beta-gal parasites, cherry-pick, set 2; shares compounds with T_cruzi_growth-1; T. cruzi beta-gal in NIH3T3, GalScreen luminescence, 90 h; inhibition, % at 2.09 µM; 21% of 5,600 active;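 active = mean inhibition above about 95%, with at least 55% of replicates also reaching it, limit read from the data; inconclusive = meets just one of the two conditions; inactive = meets neither condition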;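 also: plate controls were neutral control median for no effect and positive control median for full effect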
3T3_cytotox: cytotoxicity in mouse NIH/3T3 fibroblasts, confirmation, cytotoxicity control for T. cruzi proliferation inhibitor project, cell-based, cherry-pick, single point; 14% of 5,600 active; cytotoxicity (signal decrease), % at 8.35 µM; AID 651742, 2012; shares compounds with T_cruzi_growth-1; NIH/3T3 viability, CellTiter-Glo ATP luminescence, 90 h;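 active = mean signal decrease across replicates above about 35% based on untreated-well scatter, with enough replicates individually passing, limit read from the data; inconclusive = no rule stated though some were filed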;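 also: 0% = median of neutral control wells and 100% = median of positive control wells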
NIH3T3_tox_2: NIH/3T3 fibroblast cytotoxicity, confirmation, cytotoxicity control, cell-based, cherry-pick, single point, set 2. NIH/3T3 viability, CellTiter-Glo ATP luminescence, 90 h. shares compounds with T_cruzi_growth-1. 56% of 5,600 active. AID 651744, 2012. inhibition, % at 24.9 µM;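 active = mean loss of cell viability signal at or above a set limit, and enough replicates individually reaching it; inconclusive = meets only the mean limit or only the replicate share; inactive = meets neither condition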;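 also: 0% = median of neutral control wells and 100% = median of positive control wells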
The depositor's hits bear a star; ? = inconclusive; / = no result given.

SMILES Pf_Dd2_inh T_cruzi_growth-1 C_diff_HTS T_cruzi_growth-2 T_cruzi_growth-3 3T3_cytotox NIH3T3_tox_2
CN1C(=O)c2cc(NC(=O)c3ccc(F)cc3)ccc2OC[C@@H]2O[C@H](CC(=O)NC3CCC3)CC[C@@H]21 -4 11 -7 / / / /
CN(C)C(=O)c1ccc(-c2ccc([C@@H]3[C@@H](CO)N(C(=O)C4CC4)[C@H]3C#N)cc2)cc1 -14 67 1 / / / /
C[C@@H]1CN([C@H](C)CO)C(=O)c2cc(NC(=O)Nc3ccc(C(F)(F)F)cc3)ccc2O[C@@H](C)CCCCO[C@H]1CN(C)S(=O)(=O)c1ccccc1 -48 98* 2 102* 109* 19 32
COc1cccc(NC(=O)N2C[C@@H](O)COC[C@H]3O[C@@H](CC(=O)NC4Cc5ccccc5C4)CC[C@@H]32)c1 -50 -36 -1 / / / /
C[C@H]1CN([C@@H](C)CO)C(=O)c2cccc(NC(=O)Nc3ccc(F)cc3)c2O[C@@H]1CN(C)Cc1ccc(Oc2ccccc2)cc1 -21 ? / 103* 85 5 37*
COCC(=O)N1CCC2(CC1)CN(S(C)(=O)=O)[C@@H](CO)c1c2c2ccc(OC)cc2n1C 70 / / / / / /
C[C@@H]1CN([C@@H](C)CO)C(=O)c2cc(NC(=O)c3ccccc3)ccc2O[C@@H](C)CCCCO[C@@H]1CN(C)Cc1ccncc1 -77 114* -8 100* 29 -14 14
C/C=C/c1ccc([C@H]2[C@@H](C#N)N(c3nc(CC)cs3)[C@H]2CO)cc1 -52 109* -7 103* 111* 19 ?
CCCC#Cc1cnc2c(c1)C(=O)N([C@@H](C)CO)C[C@H](C)[C@@H](CN(C)C(=O)Cc1cccnc1)O2 -3 30 1 / / / /
CO[C@@H]1CN(C)C(=O)c2ccc(NC(C)=O)cc2OC[C@H](C)N(S(=O)(=O)c2cn(C)cn2)C[C@H]1C -10 15 / / / / /
O=C(N[C@H]1CC[C@@H](CCNS(=O)(=O)c2ccc(Cl)cc2)O[C@@H]1CO)c1cccc(F)c1 8 8 0 / / / /
C[C@@H]1CN([C@@H](C)CO)S(=O)(=O)c2ccc(C#Cc3ccccc3)cc2O[C@H]1CN(C)C(=O)Nc1ccccc1 -65 123* 3 98* 108* 40* 36*
C[C@@H]1CN([C@H](C)CO)C(=O)c2c(c3ccccc3n2C)-c2ccccc2CO[C@H]1CN(C)C(=O)Nc1ccccc1C(F)(F)F -45 / 19 / / / /
C[C@H](NC(=O)C[C@@H]1CC[C@@H]2[C@H](COC[C@H](O)CN2Cc2ccc(C(F)(F)F)cc2)O1)c1ccccc1 -26 168* 24 79 6 -3 23
C/C=C/c1ccc2c(c1)O[C@H](CN(C)S(C)(=O)=O)[C@@H](C)CN([C@H](C)CO)S2(=O)=O 4 -11 3 / / / /
C[C@@H]1CCCCO[C@H](CN(C)C(=O)C2CCCCC2)[C@@H](C)CN([C@H](C)CO)C(=O)c2cc(NS(=O)(=O)c3ccc(Cl)cc3)ccc2O1 -52 60 -7 / / / /
